The full list was thinned out, with hits kept by preference.
LASV entry inh: blocks Lassa virus binding to or entry into cells. Potency, µM (top dose mostly 37.9 µM), actives largely listed as inhibitors. 300,000 tested, 1.2% active. Lassa virus pseudotype entry inhibition, cell reporter; calls by dose curve; tested in HEK293 cells; also: nearly all actives have a fitted effect of over 50% in size
MARV entry inh: Marburg virus entry inhibition; Marburg virus pseudotyped entry inhibition, cell reporter; AID 540276; 300,000 tested, 1.8% active; Potency, µM (titrated, usually from 37.8 µM), most hits filed as inhibitors; calls by dose curve; tested in HEK293 cells
Vaccinia Venus: inhibitors of vaccinia virus (Venus reporter); Vaccinia virus Venus reporter expression, fluorescence; Potency, µM (titrated, usually from 36.5 µM), actives largely listed as inhibitors; 330,000 tested, 0.46% active; calls by dose curve; tested in A549 cells; also: nearly all actives have a fitted effect of over 30% in size
Cycloheximide cs: affects cycloheximide protein synthesis inhibition readout, counter-screen. 300,000 tested, 12% active. max response, %. cell reporter, cycloheximide protein synthesis inhibition counterscreen; in the data active = max response mostly above about 13%, no sharp cut-off; inactive = mostly below about 14%; also: read at 38.3 µM for the half of the compounds with a filed dose
Shiga inhibitor: Shiga toxin inhibition; Vero cells, Shiga toxin protein synthesis inhibition reporter; inhibition, % at 38.7 µM; 290,000 tested, 9.2% active; in the data active = inhibition mostly above about 28%, no sharp cut-off; inactive = mostly below about 43%
VACV mCherry inh: vaccinia inhibition (mCherry reporter). Vaccinia virus mCherry reporter infection, fluorescence. 310,000 tested, 0.63% active. Potency, µM (series often up to 36.5 µM), hits mostly inhibitors; calls by dose curve; tested in A549 cells; also: nearly all actives have a fitted effect of over 35% in size
Hits are given with their value; - = inactive; ? = inconclusive; . = not tested or not shown; [ ] = dose if it differs, or a comment.

SMILES	LASV entry inh	MARV entry inh	Vaccinia Venus	Cycloheximide cs	Shiga inhibitor	VACV mCherry inh
Cn1nnnc1SCC(=O)Nc1ncc(Cl)cc1Cl	-	-	-	.	.	-
Clc1ccc(/C=C/c2ncc3ccccn23)cc1	-	?	-	33	83	-
CCC(C(=O)OCC(=O)Nc1ccc(Cl)c(S(=O)(=O)N(C)C)c1)c1ccccc1 (stereo unspecified)	?	11.2µM	-	-	-	-
COc1cc(C(=O)N/N=c2/sc3ccccc3n2C)cc(OC)c1OC	-	-	-	-	-	-
Cc1cc(=O)oc2ccc(OCC(=O)N(Cc3ccc(F)cc3)Cc3ccco3)cc12	-	?	-	46.9	76.4	-
CCOC(=O)Cn1c(=O)cc(-c2ccccc2)c2c(C)nn(C)c21	-	.	-	.	.	-
CC(NS(=O)(=O)c1ccccc1)C(=O)NC1CCCC1 (stereo unspecified)	-	-	-	-	-	-
N#C/C(=C/c1cccs1)c1nc2ccccc2[nH]1	-	?	-	65	64	-
O=C(Nc1cccc(Cl)c1)OCCOc1ccccc1	.	.	.	56	75	.
CCOC(=O)COc1ccc([N+](=O)[O-])cc1-c1ccnc2cc(-c3ccc(Cl)cc3)nn12	-	-	-	.	.	-
O=c1c(-c2ccccc2)c[nH]n1-c1cccc([N+](=O)[O-])c1	-	?	-	22	77	?
COc1ccc(-c2cc(C(F)(F)F)nc(SCC(=O)Nc3ccc(O)cc3)n2)cc1OC	-	?	-	.	.	-
COc1cccc(-n2c(=O)c3sc4ccccc4c3n(Cc3c(F)cccc3Cl)c2=O)c1	-	-	-	.	.	-
Cc1cc2c(cc1C)N[C@]1(C[C@H]3CCCC(=O)N4CC[C@@H](C1)[C@@H]34)C(=NCc1ccccc1)N2	.	.	-	.	.	-
O=C(CC1NCCNC1=O)Nc1ccccc1F (stereo unspecified)	-	-	-	.	.	-
Cc1cccc(CN(C)C[C@@H]2OCc3cnnn3CCCC(=O)N([C@H](C)CO)C[C@H]2C)c1	.	.	-	.	.	-
Cc1ccc(Nc2nc(C(=O)N3CCC(C(=O)NCc4ccccc4)CC3)cs2)cc1	.	-	-	18.9	34.9	-
Cc1ccc(N2Cc3ccccc3C2=O)cc1	.	.	.	25	-	.
CN(C(=O)c1ccc2c(Cl)c3c(nc2c1)CCC3)c1ccccc1F	-	?	-	.	.	-
Cc1nn(C)c2c1c(C(F)(F)F)cc(=O)n2C(C)C(=O)Nc1ccccc1F (stereo unspecified)	-	.	-	.	.	-
O=Cc1ccccc1-n1cccn1	-	?	-	31	-	-
COc1cccc(-c2cc(C(=O)Nc3ccc(OC)cc3OC)no2)c1	-	-	-	.	.	-
Oc1ccc(CCNc2c3ccccc3nc3ccccc23)cc1O	?	10µM	?	-	.	?
CCCCOc1ccc(CCC(=O)N/N=C/c2ccco2)cc1	?	-	-[7.34 µM]	11.8	-	-[7.34 µM]
Cc1ccc(OCCCCNC(C)(C)C)c([N+](=O)[O-])c1	-	16µM	-	-	-	-
SMILES	LASV entry inh	MARV entry inh	Vaccinia Venus	Cycloheximide cs	Shiga inhibitor	VACV mCherry inh
COC(=O)c1ccc(/C=C(\C#N)c2nc3ccccc3s2)cc1	-	-	-	-	-	-
O=C(COC(=O)C1CC1)NC(=O)NCc1ccccc1	-	-	-	-	-	-
c1ccc(-c2nc(-c3ccccn3)nc(-c3ccccn3)n2)nc1	-	-	-	-	-	-
O=C(Nc1cccc(S(=O)(=O)NCc2ccco2)c1)c1ccc(Cl)cc1	-	?	-	.	.	-
C/C(=C\C(=O)c1ccc(Br)cc1)NCc1ccc(C)cc1	-	-	-	-	-	.
COc1ccc(OCc2cc(C(=O)NCCc3ccccc3)no2)c(Cl)c1	.	.	.	-	-	.
Cc1cc(NC(=O)CSc2cn(CCNC(=O)c3ccc(Cl)cc3)c3ccccc23)no1	.	-	-	38	-	-
COC(=O)Nc1ccc(SCC(=O)c2ccccc2)cc1	-	-	-	51	62	-
C=CCOc1ccc(/C=N/NC(=O)C(=O)Nc2ccccn2)cc1OC	-	-	-	12	-	-
CC(C)(C)c1cnnn1-c1cccc([N+](=O)[O-])c1	-	-	-	-	-	-
O=C(C1CCN(Cc2ccccc2)CC1)N1CCN(C/C=C/c2ccccc2)CC1	?	14µM	-	-	-	-
CN(C)S(=O)(=O)c1cccc(NC(=S)N/N=C/c2cc(Br)ccc2O)c1	?	10µM	?	-	-	?
COc1ccc(NC(=O)CN2CCc3ccccc3C2)c(OC)c1	?	-	-	12.8	-	?
COc1cc(NC(=O)c2nc3cc(C)c(C)cc3n(C)c2=O)cc(OC)c1OC	-	-	-	.	.	-
COc1ccccc1CCNC(=O)C1CCC(=O)N(Cc2cccc(F)c2)C1 (stereo unspecified)	.	.	.	20	37	.
CCOc1ccccc1NC(=O)Nc1nnc(N2CCCCCC2)s1	?	?	-	.	.	-
CCC(NC(=O)CCc1nnc(-c2cc(C)on2)o1)C12CC3CC(CC(C3)C1)C2 (stereo unspecified)	-	-	-	17.8	-	-
CCc1cccc(CC)c1NC(=O)CSc1nc2ccc(N3C(=O)C4C(C3=O)[C@H]3C=C[C@@H]4C3)cc2s1 (stereo partly specified)	-	-	?	-	-	?
Cc1ccc(/C=N/NC(=O)C(=O)N/N=C/c2ccc(C)o2)o1	-	-	-	-	-	-
CCOC(=O)/C=C1/N(C)c2ccccc2C1(C)C	-	-	-	-	-	-
Cn1c(N/N=C\c2cccc(O)c2)cc(=O)n(C)c1=O	-	-	-	19	24	-
CC(C)Oc1ccc(Cn2c(-c3ccco3)n[nH]c2=S)cc1	-	-	?	-	-	28.2µM
COc1cccc(CN(C)C(=O)c2cc(COc3c(F)cccc3F)on2)c1	-	-	-	22	-	-
CC(=O)COc1cccc2ccc(/C=C/c3ccc(Br)s3)nc12	.	.	.	-	36	.
COc1ccc(Cc2nnc(NC(C)=O)s2)cc1	-	-	-	-	-	-
SMILES	LASV entry inh	MARV entry inh	Vaccinia Venus	Cycloheximide cs	Shiga inhibitor	VACV mCherry inh
COc1ccc(CC(=O)OCC(=O)c2ccc(OC)cc2)cc1	-	-	-	-	-	-
CN(C)c1ccc(/C=C2\C=Nc3ccccc32)cc1	.	.	-	.	.	-
COc1cc(OC)cc(C(=O)NCC(=O)NC(C)c2ccccc2)c1 (stereo unspecified)	.	.	.	-	-	.
CC(C)COc1ccc(-c2cc(C(=O)NN)[nH]n2)cc1	?	-	.	26.7	-	.
Cc1ccc(-c2csc(NC(=O)c3ccco3)n2)cc1C	?	?	-	34	149	-
COc1cc(C(=O)N2CC(=O)Nc3ccc(C)cc3C2c2ccc(F)cc2)cc(OC)c1OC (stereo unspecified)	-	-	-	.	.	-
COC(=O)c1ccc(/C=C/c2nc3ccccc3c(=O)[nH]2)cc1	?	?	-	-	50.8	-
COc1ccc(-n2cc(CN(C)CCO)c(-c3cccc(F)c3)n2)cc1	.	.	-	53.7	106.7	-
COc1ccc(CN(Cc2ccco2)C(=O)c2ccccc2F)cc1	-	-	-	.	.	-
CCOC(=O)COc1cnc2ccccc2n1	-	-	-	-	-	-
COC(=O)CN1C(=O)N/C(=C/c2ccccc2OC)C1=O	-	-	-	-	-	-

Screens (PubChem BioAssay)
